A short description of assay [1]: TOX21_p53_BLA_p2_viability: Viability Assessment in the Tox21 HCT-116 p53 Agonism Beta-lactamase Assay, Phase 2 (AID 2283591).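 Also: actives lower the ATP signal meaning cytotoxicity.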 Summed up: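 Cytotoxicity readout: CellTiter-Glo ATP luminescence, 30 min at room temperature, after the beta-lactamase read. Cells were HCT116 exposed 16 h at 37C to compounds pin-transferred at 217-fold dilution from DMSO stocks.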
The target of assay [2] is Cellular tumor antigen p53 (Homo sapiens) (UniProt P04637). Nature of the assay: TOX21_p53_BLA_p2_ratio: Tox21 HCT-116 p53 Agonism Beta-lactamase Assay, Ratio, Phase 2 (AID 2283592). Summed up:
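First, HCT116 reporter cells settle for 5 h at 37C. Next, DMSO compound solutions are pinned in (217-fold dilution) and left 16 h. Finally, CCF4-AM substrate is loaded 2 h at room temperature and the 460/530 nm ratio read.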

Assay [3] in a line: TOX21_p53_BLA_p3_viability: Viability Assessment in the Tox21 HCT-116 p53 Agonism Beta-lactamase Assay, Phase 3 (AID 2283593).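 Also: cells exposed to compound for 16 h before reading.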 In outline:
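Cellular ATP was quantified by CellTiter-Glo luminescence, read after 30 min at room temperature. Beforehand, HCT116 cells (4000/well) received compound 5 h post-seeding, 217-fold diluted from DMSO, then incubated 16 h at 37C.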

For assay [4], the target named is Cellular tumor antigen p53 (Homo sapiens) (UniProt P04637). The experiment in a line: TOX21_p53_BLA_p5_ratio: Tox21 HCT-116 p53 Agonism Beta-lactamase Assay, Ratio, Phase 5 (AID 2283599). In outline:
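Beta-lactamase reporter ratio (blue 460 nm over green 530 nm, 405 nm excitation) after 2 h CCF4-AM loading, in HCT-116 cells exposed 16 h at 37 C to compounds pinned at 217-fold dilution. Increases relative to DMSO baseline scored.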

The nature of assay [5]: TOX21_p53_BLA_p5_viability: Viability Assessment in the Tox21 HCT-116 p53 Agonism Beta-lactamase Assay, Phase 5 (AID 2283600). Summed up: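 Decreased CellTiter-Glo luminescence denotes lost viability. Exposure: 16 h at 37C, 5% CO2, with compounds from DMSO stocks diluted 217-fold in wells of 4000 cells.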
For assay [6], the target named is Cellular tumor antigen p53 (Homo sapiens) (UniProt P04637). Nature of the assay: TOX21_p53_BLA_p4_ratio: Tox21 HCT-116 p53 Agonism Beta-lactamase Assay, Ratio, Phase 4 (AID 2283601). In outline: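 Signal is the blue/green (460nm/530nm) ratio of cleaved versus uncleaved CCF4-AM substrate, read after 2 h substrate loading. Cells were HCT116 carrying the p53-responsive beta-lactamase reporter, dosed 16 h at 37C, 5% CO2; CellTiter-Glo measured in parallel.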
Sequence of Cellular tumor antigen p53 (Homo sapiens) (P04637 whole entry, looked up): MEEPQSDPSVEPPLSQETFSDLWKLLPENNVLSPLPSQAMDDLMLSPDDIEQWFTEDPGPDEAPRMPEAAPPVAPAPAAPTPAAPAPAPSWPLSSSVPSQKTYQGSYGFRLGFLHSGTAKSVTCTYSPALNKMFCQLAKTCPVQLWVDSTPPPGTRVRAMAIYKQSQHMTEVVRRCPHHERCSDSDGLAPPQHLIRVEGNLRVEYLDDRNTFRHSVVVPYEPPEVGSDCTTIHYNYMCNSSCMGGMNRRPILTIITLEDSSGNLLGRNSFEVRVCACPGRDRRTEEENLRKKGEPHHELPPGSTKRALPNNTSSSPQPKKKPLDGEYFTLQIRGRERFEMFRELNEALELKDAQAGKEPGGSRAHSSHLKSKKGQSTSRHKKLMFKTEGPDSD

Assay [7] in a line: TOX21_p53_BLA_p4_viability: Viability Assessment in the Tox21 HCT-116 p53 Agonism Beta-lactamase Assay, Phase 4 (AID 2283597).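 Also: hits lower the luminescence signal meaning cytotoxicity.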 In outline:
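4000 HCT116 cells per well; 5 h attachment; compounds from DMSO, 217-fold dilution; 16 h at 37C. Then CCF4-AM, 2 h RT, followed by CellTiter-Glo, 30 min RT, luminescence. Decrease = cytotoxicity.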

In assay [8] the target is Cellular tumor antigen p53 (Homo sapiens) (UniProt P04637). The experiment in a line: TOX21_p53_BLA_p3_ratio: Tox21 HCT-116 p53 Agonism Beta-lactamase Assay, Ratio, Phase 3 (AID 2283596). In outline: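 Cells were seeded at 4000/well, rested 5 h at 37C, then dosed with DMSO compound solutions (217-fold dilution) for 16 h. CCF4-AM substrate was loaded for 2 h at room temperature, and the 460/530 nm emission ratio was fitted for gain of signal versus DMSO.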

In assay [9] the target is Thyroid hormone receptor alpha (Rattus norvegicus) + Thyroid hormone receptor beta (Rattus norvegicus) (UniProt P18113+P63059). The experiment in a line: TOX21_TR_LUC_GH3_Antagonist_Followup: Tox21 GH3 Thyroid Hormone Receptor Antagonism Luciferase Follow-Up Assay (AID 2283942). Summed up: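 Loss of T3-driven (1.0 nM final) reporter activity in GH3 cells was read by ONE-Glo luminescence after 24 h incubation at 37C; 15-point compound series spanned 92 uM to 5nM final, 1,500 cells/well.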

A further assay has as its target THRA (gene 7067) (UniProt P10827). The experiment in a line: TOX21_TRA_COA_Antagonist_Followup_ratio: Tox21 Thyroid Hormone Receptor alpha Antagonism through Coactivator Recruitment Follow-Up Assay, Ratio (AID 2283953). In outline: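 We measured antagonism of T3-type coactivator recruitment using a TR-FRET ratio (emission 520 and 495 nm) between a Tb-labelled anti-GST antibody on TRα LBD (2.5 nM) and SRC-2 peptide (200 nM). Activity was scaled between DMSO and T3 wells.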

A short description of assay [10]: TOX21_TRB_BLA_Antagonist_Followup_viability: Viability Assessment in the Tox21 Thyroid Hormone Receptor beta Antagonism Beta-lactamase (BLA) Follow-Up Assay (AID 2283961). In outline: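 HEK293T cells with GAL4-human TRβ LBD and UAS-bla reporter, 3,000 cells/well in 2% charcoal-stripped FBS medium; 11-point concentrations in triplicate, 18 h at 37C. Viability from ATP by CellTiter-Glo luminescence, 30 min RT, same plates.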

In the next assay the target is THRB (gene 7068) (UniProt P10828). The experiment in a line: TOX21_TRB_COA_Antagonist_Followup_ratio: Tox21 Thyroid Hormone Receptor beta Antagonism through Coactivator Recruitment Follow-Up Assay, Ratio (AID 2283967). In outline: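 Coactivator recruitment to the GST-tagged TRb ligand-binding domain (5.0 nM) was read as the 520/495 nm TR-FRET ratio, using 200 nM fluorescein SRC-2 peptide and 2 nM terbium anti-GST. Scaled between DMSO and T3 wells; loss of signal fitted.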
Sequence of THRB (gene 7068) (P10828 whole entry, looked up, the tested form may be a part): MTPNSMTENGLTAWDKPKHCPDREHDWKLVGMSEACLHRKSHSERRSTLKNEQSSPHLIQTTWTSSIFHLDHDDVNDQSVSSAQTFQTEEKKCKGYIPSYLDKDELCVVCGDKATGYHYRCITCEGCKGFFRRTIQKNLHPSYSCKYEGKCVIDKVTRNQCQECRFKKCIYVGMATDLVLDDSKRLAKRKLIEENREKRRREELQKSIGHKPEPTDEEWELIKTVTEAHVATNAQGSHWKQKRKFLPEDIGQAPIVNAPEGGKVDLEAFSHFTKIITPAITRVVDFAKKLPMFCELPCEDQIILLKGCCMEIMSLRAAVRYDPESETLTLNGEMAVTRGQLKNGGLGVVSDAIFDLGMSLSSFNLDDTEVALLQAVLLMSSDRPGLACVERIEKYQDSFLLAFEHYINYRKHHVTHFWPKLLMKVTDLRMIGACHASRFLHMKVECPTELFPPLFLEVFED

Assay [11] concerns the target Retinoic acid receptor RXR-alpha (Homo sapiens) (UniProt P19793). Nature of the assay: TOX21_TR_RXR_BLA_Antagonist_Followup_ratio: Tox21 Thyroid Hormone Receptor beta Retinoid X Receptor alpha (RXRa) Antagonism Beta-lactamase (BLA) Follow-Up Assay, Ratio (AID 2283972). Summed up:
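RXRa-UAS-bla HEK293T cells, 2,500/well in phenol red-free DMEM with 2% charcoal-stripped FBS, 5 h attachment, then compounds (11 concentrations, triplicate) for 16 h at 37C; FRET-B/GCCF4-AM substrate 2 h RT; 460:530 nm ratio, loss of signal vs DMSO.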

The structures appear in SMILES notation. Results filed as inconclusive are left out. Activity calls are given as the source filed them. The calls were made as follows: active = hit-call score of the fitted dose curve at least 0.9, where 1 is the maximum; inconclusive = response in the unintended direction; inactive = score below 0.9.

A word on the AC50: it is the midpoint of the concentration-response curve, whichever way the signal moves.

Sequence of Retinoic acid receptor RXR-alpha (Homo sapiens) (P19793 whole entry, looked up): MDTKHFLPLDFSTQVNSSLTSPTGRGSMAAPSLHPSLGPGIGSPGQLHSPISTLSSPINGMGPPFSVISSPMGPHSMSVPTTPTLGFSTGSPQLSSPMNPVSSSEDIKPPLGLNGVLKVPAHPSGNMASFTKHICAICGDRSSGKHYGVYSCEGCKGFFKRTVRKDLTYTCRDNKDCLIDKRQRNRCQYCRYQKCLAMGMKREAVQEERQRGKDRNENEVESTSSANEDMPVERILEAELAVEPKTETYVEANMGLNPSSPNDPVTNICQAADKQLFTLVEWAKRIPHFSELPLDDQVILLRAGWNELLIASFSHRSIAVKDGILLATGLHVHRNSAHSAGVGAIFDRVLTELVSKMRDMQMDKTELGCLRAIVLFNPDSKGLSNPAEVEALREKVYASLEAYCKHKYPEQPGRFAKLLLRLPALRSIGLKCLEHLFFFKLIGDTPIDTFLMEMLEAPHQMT
Sequence of THRA (gene 7067) (P10827 whole entry, looked up, the tested form may be a part): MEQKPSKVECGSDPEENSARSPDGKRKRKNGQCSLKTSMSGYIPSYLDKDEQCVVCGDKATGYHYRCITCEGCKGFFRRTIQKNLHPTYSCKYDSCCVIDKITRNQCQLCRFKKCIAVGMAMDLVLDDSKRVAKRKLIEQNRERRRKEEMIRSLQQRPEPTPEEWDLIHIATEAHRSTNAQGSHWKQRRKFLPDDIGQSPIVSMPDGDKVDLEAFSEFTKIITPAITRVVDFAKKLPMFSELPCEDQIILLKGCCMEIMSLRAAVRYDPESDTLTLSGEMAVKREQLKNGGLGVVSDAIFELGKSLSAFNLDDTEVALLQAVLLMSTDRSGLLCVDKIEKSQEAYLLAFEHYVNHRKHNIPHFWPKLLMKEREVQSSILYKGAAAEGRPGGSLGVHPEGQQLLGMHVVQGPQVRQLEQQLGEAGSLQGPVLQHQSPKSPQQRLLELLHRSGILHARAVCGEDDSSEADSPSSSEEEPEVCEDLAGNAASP

For the molecule `NCc1cccnc1`, the molecule was classed as inactive in assay [1], in [2], in assay [3], in assay [4], in assay [5] and in assay [6].

As for `O=C(O)CBr`, the molecule was classed as inactive in [1], in assay [2], in [3], in assay [7], in assay [4] and in assay [5]. In addition, in assay [6], the result was inactive.

Consider `COc1cccc(C(=O)CCN[C@@H](C)[C@H](O)c2ccccc2)c1`, for which the molecule was called inactive in [1], in assay [2], in assay [3], in assay [7], in assay [4] and in [5]. Moreover, the result in [6] was inactive.

Consider `Cc1nc2ccccc2c(=O)n1-c1ccccc1Cl`, for which the call in assay [1], in [2], in assay [3], in assay [7] and in assay [5] was inactive.

As to `Cc1cc(C)c(C(=O)P(=O)(C(=O)c2c(C)cc(C)cc2C)c2ccccc2)c(C)c1`, the molecule was called inactive in assay [1], in assay [2], in [3], in [4] and in assay [6].

Take `Oc1ccc(Cl)c(Cl)c1Cl`: the result in assay [1], in assay [2], in assay [8], in [7], in assay [4] and in assay [5] was inactive. The outcome in [6] was inactive.

Regarding `SCc1ccccc1`, the result in assay [1], in assay [2], in assay [3], in [4] and in assay [6] was inactive.

As for `CCCCCCCCCCCOC(=O)c1ccccc1C(=O)OCCCCCCCCCCC`, the call in assay [1], in assay [2], in assay [8], in [7], in [4] and in [5] was inactive. Also, the outcome in assay [6] was inactive.

Turning to `C=CCSSCC=C`, the molecule was called inactive in assay [1], in assay [2], in [7] and in [5]. For the same molecule, the AC50 in assay [8] is 57.5 µM (active).

With `Cc1ccc2c(c1)C1CN(C)CCC1N2` (stereo not given), the molecule was called inactive in [1], in assay [2], in assay [3], in [4] and in assay [6].

Consider `Nc1nc(N)c(N)c(N)n1`, for which the result in assay [1], in [2], in [8] and in [7] was inactive.

As for `CCCC(C)(COC(N)=O)COC(N)=O`, the molecule was called inactive in [1], in assay [2], in [8], in [7], in assay [4] and in assay [5]. Also, the outcome in [6] was inactive.

In the case of `CCC(C)Cl` (stereo not given), the molecule was classed as inactive in assay [1], in [2], in [8], in [7], in assay [4] and in assay [5]. For the same molecule, in [6], the result was inactive.

On to `Cc1ccc2c(C)cccc2c1`, for which the call in assay [1], in assay [2], in assay [8], in [7] and in assay [4] was inactive.

Take `O=C(CCl)c1ccc(Oc2ccc(C(=O)CCl)cc2)cc1`: the result in assay [1], in [8], in assay [7] and in assay [4] was inactive. In addition, the figures for the AC50 in assay [2] and in assay [6] were 43.4 µM (active) and 41.9 µM (active), respectively.

With `CC(=O)C(Cl)Cl`, the outcome in assay [1], in assay [2], in assay [8], in assay [7], in [4] and in assay [5] was inactive. Besides, the result in [6] was inactive.

Take `COC(C)(C)C`: the outcome in assay [1], in assay [2], in assay [8], in [7], in [4] and in [5] was inactive. Moreover, in [6], the outcome was inactive.

In the case of `NCC(O)c1ccc(O)cc1` (stereo not given), the molecule was classed as inactive in [1], in assay [2], in [8], in assay [7], in [4] and in assay [5]. The result in assay [6] was inactive.

Turning to `C=CC=O`, the outcome in [1], in [2], in assay [8], in assay [7], in [4] and in [5] was inactive.

For the molecule `CCOc1ccc2c3c1O[C@H]1[C@@H](O)C=C[C@H]4[C@@H](C2)N(C)CC[C@@]341`, the result in [1], in assay [2], in assay [8] and in assay [7] was inactive.

With `CN1CCc2cc(Cl)c(O)cc2[C@H]2c3ccccc3CC[C@@H]21`, the molecule was called inactive in [1], in assay [2], in [8], in assay [7], in assay [4] and in assay [5].

For `c1ccc(OCC2CO2)cc1` (stereo not given), the molecule was classed as inactive in [1], in assay [2], in [8], in assay [7] and in assay [5].

Consider `COc1cc(C[C@H](C)N)c(OC)cc1Br`, for which the molecule was classed as inactive in [1], in [2], in assay [3], in [4] and in [6].

For `CCC(COC(=O)c1cc(OC)c(OC)c(OC)c1)(c1ccccc1)N(C)C` (stereo not given), the outcome in assay [1], in assay [2], in [3], in assay [5], in assay [6] and in assay [9] was inactive. Further, the result (with THRA (gene 7067); in [10]; with THRB (gene 7068); in [11]) was inactive.

As to `CC(=O)[C@H]1CC[C@H]2[C@@H]3CC[C@H]4C[C@](C)(O)CC[C@]4(C)[C@H]3CC[C@]12C`, the molecule was classed as inactive in [1], in assay [2], in assay [3], in assay [4] and in [6].

Regarding `ClC(Cl)(Cl)C(Cl)(Cl)Cl`, the molecule was classed as inactive in [1], in assay [2], in assay [3] and in assay [5].

For `N#CC(C#N)=Cc1cc(O)c(O)c(O)c1`, the result in assay [1], in assay [2], in [8], in assay [7], in assay [4] and in [6] was inactive.

As to `O=C1CN=C(c2ccccc2)c2cc(Cl)ccc2N1`, the molecule was called inactive in [1], in [2] and in [8].

Consider `C#C[C@]1(O)C=C[C@H]2[C@@H]3CCC4=CC(=O)CC[C@@H]4[C@H]3CC[C@@]21CC`, for which the call in assay [1], in [2], in assay [8], in assay [7], in assay [4] and in assay [6] was inactive.

For the molecule `C=CC(=O)OC(C)(C)C`, the result in [1], in [2], in assay [8], in [7], in assay [4] and in assay [5] was inactive.

For the molecule `O=C(O)CC[N+](=O)[O-]`, the molecule was classed as inactive in assay [1], in assay [2], in assay [8], in assay [7], in assay [4] and in assay [5]. In addition, the result in assay [6] was inactive.

For `ClC=C(Cl)Cl`, the call in assay [1], in assay [2], in assay [8], in [7], in assay [4] and in assay [6] was inactive.

With `OCC(Br)CBr` (stereo not given), the result in [1], in assay [2], in assay [8], in [7], in assay [4] and in assay [5] was inactive.

In the case of `CCCC(=O)Cl`, the molecule was classed as inactive in assay [1], in assay [2], in [8], in assay [7] and in [5].

In the case of `CCC/C=C/C=C/C(=O)O[C@H]1/C(=C/C(=O)OC)C[C@H]2C[C@H]([C@@H](C)O)OC(=O)C[C@H](O)C[C@@H]3C[C@H](OC(C)=O)C(C)(C)[C@](O)(C[C@@H]4C/C(=C/C(=O)OC)C[C@H](/C=C/C(C)(C)[C@]1(O)O2)O4)O3`, the molecule was classed as inactive in assay [1], in assay [2], in assay [8], in assay [7], in [4] and in assay [6].
